In the library only some 3.5% were active in any assay of this set; here they are far more common.
Sm TGR block: qHTS Assay for the Inhibitors of Schistosoma Mansoni Peroxiredoxins. Schistosoma mansoni thioredoxin glutathione reductase (TGR), Q962Y6. purified TGR, DTNB reduction, TNB absorbance 405 nm. Potency, µM (top dose mostly 114 µM), without a hit: top-dose activity change, negative = inhibition, actives largely listed as inhibitors. 3% of 360,000 active; note: % is set by controls: 0 for no effect and ±100 for the full control effect; nearly all actives have a fitted effect of over 60% in size
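First, TGR (20 nM dispensed) and NADPH were mixed with compound. Second, a 15 min room-temperature incubation followed. Third, further NADPH and then DTNB were added to start the reaction. Finally, TNB absorbance was monitored kinetically.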
RE007 growth inh: qHTS Assay for Inhibitors of the HIV-1 protein Vpr; S. pombe RE007 Vpr strain, BacTiter-Glo ATP luminescence, 24 h; Potency, µM (series often up to 92.2 µM), without a hit: top-dose activity change, negative = less growth, usual class: inhibitors; 0.21% of 360,000 active; active = well fitted falling curve with a large enough effect; inconclusive = small, poorly fitted or top-dose-only effect; inactive = no such curve, though single readings can be large or run the other way; note: % is set by controls: 0 for no effect and ±100 for the full control effect; nearly all actives have a fitted effect of over 50% in size
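Fission yeast strain RE007, carrying one chromosomally integrated HIV-1 vpr copy, was seeded at OD 0.01 in PMG+AL medium with 23 nL pinned compound. After 24 h at 30 °C and 99% humidity, viability was read by BacTiter-Glo luminescence.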
TbPYK inhibitor: qHTS of Trypanosoma Brucei Inhibitors. 0.12% of 410,000 active. TbPYK enzyme, Kinase-Glo Plus ATP luminescence, 45 min. Potency, µM (series often up to 76.8 µM), without a hit: top-dose activity, negative = inhibition, actives largely listed as inhibitors. AID 624173, 2012; note: % is set by controls: 0 for no effect and ±100 for the full control effect; nearly all actives have a fitted effect of over 50% in size
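Readout: single end-point luminescence (Kinase-Glo Plus, 10 min). Reaction conditions were TbPYK/substrate plus 130 uM ADP, 45 min at RT, pH 7.2 TEA buffer. No-enzyme wells served as controls, and data were normalized before concentration-response fitting.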
LmPK inh: qHTS Assay for Inhibitors of Leishmania Mexicana Pyruvate Kinase (LmPK); AID 1721, 2009; purified LmPK, Kinase-Glo ATP luminescence, 1 h; Potency, µM (highest dose often 57.5 µM), for inactives: at the highest dose activity change, negative = inhibition, most hits filed as inhibitors; Q27686; 0.37% of 290,000 active; note: % is set by controls: 0 for no effect and ±100 for the full control effect
Target sequence (Q27686 whole entry, looked up): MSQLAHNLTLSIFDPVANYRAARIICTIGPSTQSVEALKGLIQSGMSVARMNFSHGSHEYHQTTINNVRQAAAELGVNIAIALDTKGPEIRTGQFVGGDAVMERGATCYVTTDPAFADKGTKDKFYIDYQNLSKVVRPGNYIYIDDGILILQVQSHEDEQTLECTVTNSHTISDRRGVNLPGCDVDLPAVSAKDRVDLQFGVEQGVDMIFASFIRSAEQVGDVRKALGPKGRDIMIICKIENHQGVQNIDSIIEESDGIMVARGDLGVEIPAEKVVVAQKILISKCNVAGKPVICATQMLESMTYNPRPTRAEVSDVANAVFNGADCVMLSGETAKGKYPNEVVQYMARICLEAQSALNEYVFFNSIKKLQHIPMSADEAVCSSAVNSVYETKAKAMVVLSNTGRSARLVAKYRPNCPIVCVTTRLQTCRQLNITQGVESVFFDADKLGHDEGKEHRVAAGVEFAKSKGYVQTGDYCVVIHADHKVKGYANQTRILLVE
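In 50 mM imidazole pH 7.2 with 7 mM MgCl2, LmPK (0.1 nM) turned over PEP (0.5 mM) and ADP (0.1 mM) for 1 h at room temperature. Luciferase read-out of ATP.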
Giardia FBPA inh: qHTS Assay for Inhibitors of Fructose-1,6-bisphosphate Aldolase from Giardia Lamblia; A8B2U2; purified Giardia FBPA; Potency, µM (series often up to 59.6 µM), for the others: top-dose activity, negative = inhibition, most hits filed as inhibitors; 0.71% of 290,000 active; note: % is set by controls: 0 for no effect and ±100 for the full control effect; nearly all actives have a fitted effect of over 55% in size
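Giardia FBPA (40 nM reagent) was preincubated 10 min at RT with compound (up to 57.5 uM final), then substrate plus GAPDH/TPI/NAD/arsenate coupling system with diaphorase/resazurin was added; resorufin fluorescence (525/598 nm) was read after 20 min.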
NS1 inh: qHTS Assay for Inhibitors of Influenza NS1 Protein Function | Potency, µM (series often up to 46.1 µM), for inactives: top-dose activity, positive = more growth | 0.4% of 270,000 active | AID 2326, 2010; calls by dose curve; note: actives are rising curves; nearly all actives have a fitted effect of over 50% in size
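S. cerevisiae expressing influenza A NS1, grown in glucose, washed, then diluted 1:100 into pH 6.0 -URA galactose medium with 23 nl compound. Growth recovery read as OD600; NS1-free strain serves as control.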
An asterisk follows results filed as active; ? = inconclusive; . = no result shown; [ ] = remark or other dose. Unless noted, calls come from the whole dose curve; as a rule, active = well fitted curve in the direction sought with a large enough effect; inconclusive = small, poorly fitted or top-dose-only effect, or another doubt; inactive = no such curve, though single readings can be large; an effect the other way counts as inactive or inconclusive. Potency is the fitted concentration of half-maximal effect.

SMILES	Sm TGR block	RE007 growth inh	TbPYK inhibitor	LmPK inh	Giardia FBPA inh	NS1 inh
Cc1ccc2nc(Cl)c(C3CC(c4ccco4)=NN3S(C)(=O)=O)cc2c1 (stereo not drawn)	14µM*	25%	-8%	3%	0%	1%
O=C(c1c2c(nc3ccccc13)C(=O)N(C1CCCCC1)C2)N1CCN(c2ccc(F)cc2)CC1	3%	.	-11%	.	.	.
Nc1ccc(Cl)cc1C(=O)c1ccccc1	14%	16%	-1%	9%	-11%	.
COc1cc(NC(=O)c2cnn(-c3cccc(F)c3)c2C2CCNCC2)cc(OC)c1OC	1%	.	-4%	.	.	.
C=CCOC(=O)C1=C(C)N=c2s/c(=C3\C(=O)N(CC(=O)O)c4ccccc43)c(=O)n2C1c1ccc(OC)cc1 (stereo not drawn)	18µM*	-1%	?	-25%	-8%	20%
COc1cc(CN2CCNC(=O)C2CC(=O)N2CCCN(C(C)=O)CC2)cc(OC)c1 (stereo not drawn)	32µM*	1%	2%	1%	.	19%
O=C(CCCOc1ccccc1)Nc1nc2ccccc2[nH]1	5%	-1%	2%	2%	0%	.
O=C1Nc2ccccc2C(=O)C1(Cl)Cc1ccccc1 (stereo not drawn)	6%	-2%	4.5µM*	-1%	-19%	-116%
Cc1ccc(C(c2c(O)nc3n(c2=O)CCS3)c2c(O)nc3n(c2=O)CCS3)cc1	2.8µM*	4%	-10%	7%	-5%	24%
C[N+](C)(C)CCOP(=O)(O)OP(=O)([O-])OCC1OC(n2ccc(N)nc2=O)[C@H](O)[C@@H]1O (stereo partly drawn)	.	.	1%	.	.	.
CCOc1ccc(-c2csc(NC(=O)c3cccc(N4C(=O)CCC4=O)c3)n2)cc1	7%	0%	-4%	-3%	-16%	-1%
O=C(CCC(=O)c1cccs1)OCC(=O)c1ccc(F)cc1	.	-8%	2%	.	.	.
Cc1ccc(S(=O)(=O)Oc2cccc(/C=N/Nc3ccc(C(=O)O)cc3)c2)cc1	6%	5%	-2%	1%	18µM*	3%
CCN1CCN(C(=O)C2COc3ccccc3O2)CC1 (stereo not drawn)	22µM*	6%	5%	-6%	.	8%
CCC1(C)Cc2c(sc3c2c2ncnn2c2nnc(SCC(=O)NCc4ccco4)n32)CO1 (stereo not drawn)	45µM*	6%	-2%	6%	0%	-10%
CCSc1nnc(NC(=O)CSc2sc3c(O)cc(=O)[nH]c3c2C#N)s1	-26%	2%	-27%	1%	?	22%
COc1ccc(-c2nc3scc(CCNS(=O)(=O)c4cccs4)n3n2)cc1	5%	.	0%	.	.	.
O=C(NCC(c1cccs1)S(=O)(=O)c1cccs1)c1ccc(Cl)cc1 (stereo not drawn)	25µM*	.	-1%	.	.	.
N#Cc1cc2c([nH]c1=S)CCCC2	0%	86%	5.6µM*	14%	-8%	9%
COc1ccc(CN(C)c2ccc(-c3nc(-c4ccc(OC)c(OC)c4)no3)cc2[N+](=O)[O-])cc1	-13%	.	-4%	.	.	.
CCCCCCC(=O)N(O)C1CC(=O)N(c2ccc(C)cc2)C1=O (stereo not drawn)	0.56µM*	0%[3.69 µM]	.	-1%	-7%	-36%
Cc1nc(/C(N)=N/OC(=O)c2ccccc2Cl)c(C(F)(F)F)o1	-1%	-8%	-21%	13µM*	0%	-8%
O=C(O)COc1nn(Cc2ccccc2)c2ccccc12	.	.	0%	.	.	.
COc1cc(C=C2C(=O)c3ccccc3C2=O)ccc1O	-5%	-26%	?	?	-9%	-1%
COc1cc(/C=C/C(=O)OCC(=O)NCc2ccco2)ccc1O	28µM*	24%	4%	.	.	.

From PubChem
